Experimental data from the supplement of paper PMC10849652.
Targets with a hit are over-represented here; the source holds about 7,900 in all. About 0.6% of all pairs of compound and target were hits.

What was measured:
Experiment in all cases: log2 fold change, soluble protein after heating vs DMSO (PISA); higher = thermal stabilisation; K562 cells, 10 uM, 30 min; active = over 0.2 and 3.5 SD of the protein, either way, in both replicates (recomputed)
[1] = compound: COC1=CC=C(C=C1)CN2C=CC3=C2C=C(C=C3)C(=O)NO
How it was run: (§1)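 K562 cells at 2×10^6 cells/mL were treated for 30 min with 10 μM compound, and aliquots were heated for 3 min over 48°C-58°C before pooling. Extraction used PBS with 0.5% NP-40 at 4°C, and soluble protein was the supernatant after 21,000xg for 90 min, measured by TMTpro 16plex LC-MS/MS with channel sums equalised. Thermal stability values, relative to control samples and from duplicates, are log2 fold changes.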

filanesib = compound: CON(C)C(=O)N1N=C(c2cc(F)ccc2F)S[C@@]1(CCCN)c1ccccc1 [filanesib]
How it was run: as §1

zotarolimus = compound: CO[C@H]1C[C@@H]2CC[C@@H](C)[C@@](O)(O2)C(=O)C(=O)N2CCCC[C@H]2C(=O)O[C@H]([C@H](C)C[C@@H]2CC[C@H](n3cnnn3)[C@H](OC)C2)CC(=O)[C@H](C)/C=C(\C)[C@@H](O)[C@@H](OC)C(=O)[C@H](C)C[C@H](C)/C=C/C=C/C=C/1C [zotarolimus]
How it was run: as §1

idasanutlin = compound: COc1cc(C(=O)O)ccc1NC(=O)[C@@H]1N[C@@H](CC(C)(C)C)[C@](C#N)(c2ccc(Cl)cc2F)[C@H]1c1cccc(Cl)c1F [idasanutlin]
How it was run: as §1

alisertib = compound: COc1cc(Nc2ncc3c(n2)-c2ccc(Cl)cc2C(c2c(F)cccc2OC)=NC3)ccc1C(=O)O [alisertib]
How it was run: as §1

[2] = compound: COc1cc2nc(-c3cc(F)ccc3O)nc(N[C@@H]3CNC[C@H]3C(C)(C)O)c2cc1OC
How it was run: as §1

gefitinib = compound: COc1cc2ncnc(Nc3ccc(F)c(Cl)c3)c2cc1OCCCN1CCOCC1 [gefitinib]
How it was run: as §1

[3] = compound: COc1cccc2cc(-c3nc([C@H]4CC[C@H](C(=O)O)CC4)n4ncnc(N)c34)[nH]c12
How it was run: as §1

lapatinib = compound: CS(=O)(=O)CCNCc1ccc(-c2ccc3ncnc(Nc4ccc(OCc5cccc(F)c5)c(Cl)c4)c3c2)o1 [lapatinib]
How it was run: as §1

pictilisib = compound: CS(=O)(=O)N1CCN(Cc2cc3nc(-c4cccc5[nH]ncc45)nc(N4CCOCC4)c3s2)CC1 [pictilisib]
How it was run: as §1

[4] = compound: CS(=O)(=O)c1ccc(-c2cnc(N)c(C(=O)Nc3ccccc3)n2)cc1
How it was run: as §1

crizotinib = compound: C[C@@H](Oc1cc(-c2cnn(C3CCNCC3)c2)cnc1N)c1c(Cl)ccc(F)c1Cl [crizotinib]
How it was run: as §1

[5] = compound: C[C@@H]1COCCN1C2=NC(=NC(=C2)C3(CC3)S(=O)(=O)C)C4=C5C=CNC5=CC=C4
How it was run: as §1

[6] = compound: C[C@H](C1=CC=C(C=C1)C(=O)NC2=C3C=CNC3=NC=C2)N
How it was run: as §1

duvelisib = compound: C[C@H](Nc1ncnc2nc[nH]c12)c1cc2cccc(Cl)c2c(=O)n1-c1ccccc1 [duvelisib]
How it was run: as §1

gandotinib = compound: Cc1cc(Nc2cc(CN3CCOCC3)c3nc(C)c(Cc4ccc(Cl)cc4F)n3n2)n[nH]1 [gandotinib]
How it was run: as §1

tozasertib = compound: Cc1cc(Nc2cc(N3CCN(C)CC3)nc(Sc3ccc(NC(=O)C4CC4)cc3)n2)n[nH]1 [tozasertib]
How it was run: as §1

[7] = compound: Cc1cc(SCc2sc(-c3ccc(C(F)(F)F)cc3)nc2C)ccc1OCC(=O)O
How it was run: as §1

doramapimod = compound: Cc1ccc(-n2nc(C(C)(C)C)cc2NC(=O)Nc2ccc(OCCN3CCOCC3)c3ccccc23)cc1 [doramapimod]
How it was run: as §1

ispinesib = compound: Cc1ccc(C(=O)N(CCCN)[C@@H](c2nc3cc(Cl)ccc3c(=O)n2Cc2ccccc2)C(C)C)cc1 [ispinesib]
How it was run: as §1

Measured: log2 fold change

CBX1 (UniProt P83916)
Chain of UniProt P83916 (P83916 whole entry, looked up): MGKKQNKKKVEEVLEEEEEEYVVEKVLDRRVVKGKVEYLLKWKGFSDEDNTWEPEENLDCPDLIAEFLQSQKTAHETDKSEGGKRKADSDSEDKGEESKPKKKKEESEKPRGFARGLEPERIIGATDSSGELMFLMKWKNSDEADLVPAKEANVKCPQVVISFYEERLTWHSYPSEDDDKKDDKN
active: [1] 0.41
inactive: filanesib -0.016 | zotarolimus 0.008 | idasanutlin 0.038 | alisertib -0.059 | [2] -0.086 | gefitinib 0.021 | [3] 0.003 | lapatinib 0.037 | pictilisib -0.046 | [4] -0.03 | crizotinib 0.001 | [5] 0.043 | [6] -0.08 | duvelisib -0.006 | gandotinib 0.004 | tozasertib 0.06 | [7] -0.056 | doramapimod 0.105 | ispinesib 0.04

CPSF1 (UniProt Q10570)
Chain of UniProt Q10570 (Q10570 whole entry, looked up): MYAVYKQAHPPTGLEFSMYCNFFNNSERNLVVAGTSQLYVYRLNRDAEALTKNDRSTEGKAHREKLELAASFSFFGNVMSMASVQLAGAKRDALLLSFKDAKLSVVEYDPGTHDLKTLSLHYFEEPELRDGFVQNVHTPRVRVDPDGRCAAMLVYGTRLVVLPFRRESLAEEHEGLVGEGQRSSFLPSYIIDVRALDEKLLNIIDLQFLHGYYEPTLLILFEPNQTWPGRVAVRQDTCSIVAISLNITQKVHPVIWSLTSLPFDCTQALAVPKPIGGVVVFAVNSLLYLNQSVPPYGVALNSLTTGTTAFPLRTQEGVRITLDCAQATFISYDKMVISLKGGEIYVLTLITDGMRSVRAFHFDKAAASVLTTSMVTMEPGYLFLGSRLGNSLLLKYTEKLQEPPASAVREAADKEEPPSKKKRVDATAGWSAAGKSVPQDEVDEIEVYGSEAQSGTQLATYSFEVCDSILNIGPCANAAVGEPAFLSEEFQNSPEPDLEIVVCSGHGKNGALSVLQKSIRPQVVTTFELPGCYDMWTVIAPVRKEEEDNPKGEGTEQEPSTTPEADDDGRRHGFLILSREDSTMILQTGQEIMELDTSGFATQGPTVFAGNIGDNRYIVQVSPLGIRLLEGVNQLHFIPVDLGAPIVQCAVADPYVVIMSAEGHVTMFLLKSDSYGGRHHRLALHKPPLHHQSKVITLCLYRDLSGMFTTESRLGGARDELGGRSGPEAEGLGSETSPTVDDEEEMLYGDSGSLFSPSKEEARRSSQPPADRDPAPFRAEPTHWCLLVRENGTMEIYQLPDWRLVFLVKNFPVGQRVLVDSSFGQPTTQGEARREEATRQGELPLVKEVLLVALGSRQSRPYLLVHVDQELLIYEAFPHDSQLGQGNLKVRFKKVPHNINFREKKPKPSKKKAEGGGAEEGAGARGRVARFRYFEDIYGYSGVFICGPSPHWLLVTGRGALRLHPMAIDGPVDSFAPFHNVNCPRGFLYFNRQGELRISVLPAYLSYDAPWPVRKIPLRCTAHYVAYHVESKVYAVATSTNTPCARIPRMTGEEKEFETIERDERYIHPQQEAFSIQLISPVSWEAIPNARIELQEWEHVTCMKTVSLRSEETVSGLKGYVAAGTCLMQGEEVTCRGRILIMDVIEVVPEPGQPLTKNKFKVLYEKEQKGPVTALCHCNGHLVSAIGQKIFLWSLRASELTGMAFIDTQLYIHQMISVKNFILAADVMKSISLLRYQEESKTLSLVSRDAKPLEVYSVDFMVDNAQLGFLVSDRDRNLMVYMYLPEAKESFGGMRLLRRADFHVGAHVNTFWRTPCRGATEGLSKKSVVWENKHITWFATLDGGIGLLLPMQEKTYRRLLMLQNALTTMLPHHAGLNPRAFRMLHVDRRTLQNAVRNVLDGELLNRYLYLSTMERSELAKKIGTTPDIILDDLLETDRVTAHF
inactive: [1] -0.042 | filanesib 0.164 | zotarolimus 0.095 | idasanutlin 0.053 | alisertib -0.08 | [2] 0.02 | gefitinib -0.079 | [3] 0.01 | lapatinib 0.029 | pictilisib -0.058 | [4] -0.015 | crizotinib -0.021 | [5] -0.185 | [6] 0.048 | duvelisib 0.064 | gandotinib -0.068 | tozasertib -0.032 | [7] 0.161 | doramapimod 0.09 | ispinesib 0.036

CSNK1D (UniProt P48730)
Chain of UniProt P48730 (P48730 whole entry, looked up): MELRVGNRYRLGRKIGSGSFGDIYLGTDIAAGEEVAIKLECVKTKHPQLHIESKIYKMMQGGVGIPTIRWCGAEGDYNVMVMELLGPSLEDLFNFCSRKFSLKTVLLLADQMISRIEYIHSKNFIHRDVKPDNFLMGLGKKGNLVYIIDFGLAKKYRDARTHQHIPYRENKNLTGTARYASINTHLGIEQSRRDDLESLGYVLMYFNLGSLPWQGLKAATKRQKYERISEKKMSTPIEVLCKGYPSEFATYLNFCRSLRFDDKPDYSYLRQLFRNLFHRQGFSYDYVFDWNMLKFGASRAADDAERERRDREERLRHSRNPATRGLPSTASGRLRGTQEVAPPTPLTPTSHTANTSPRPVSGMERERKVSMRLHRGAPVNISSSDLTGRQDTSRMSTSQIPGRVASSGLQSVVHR
inactive: [1] 0.045 | filanesib 0.153 | zotarolimus -0.019 | idasanutlin 0.027 | alisertib -0.016 | [2] -0.049 | gefitinib -0.006 | [3] -0.009 | lapatinib 0.041 | pictilisib -0.053 | [4] 0.12 | crizotinib -0.103 | [5] -0.246 | [6] 0.055 | duvelisib -0.039 | gandotinib 0.054 | tozasertib -0.028 | [7] 0.069 | doramapimod 0.109 | ispinesib -0.116

CHAC2 (UniProt Q8WUX2)
Chain of UniProt Q8WUX2 (Q8WUX2 whole entry, looked up): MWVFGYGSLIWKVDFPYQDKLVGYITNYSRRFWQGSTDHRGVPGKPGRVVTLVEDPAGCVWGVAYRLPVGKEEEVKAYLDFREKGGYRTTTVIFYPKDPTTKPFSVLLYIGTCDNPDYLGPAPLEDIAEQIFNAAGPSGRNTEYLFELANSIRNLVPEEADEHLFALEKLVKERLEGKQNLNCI
inactive: [1] -0.007 | filanesib -0.032 | zotarolimus 0.066 | idasanutlin -0.019 | alisertib 0.026 | [2] -0.061 | gefitinib -0.03 | [3] 0.06 | lapatinib 0.029 | pictilisib 0.077 | [4] 0.026 | crizotinib 0.048 | [5] 0.021 | [6] -0.071 | duvelisib 0.04 | gandotinib -0.014 | tozasertib 0.059 | [7] 0.008 | doramapimod -0.021 | ispinesib 0.071

CPD (UniProt O75976)
Chain of UniProt O75976 (O75976 whole entry, looked up): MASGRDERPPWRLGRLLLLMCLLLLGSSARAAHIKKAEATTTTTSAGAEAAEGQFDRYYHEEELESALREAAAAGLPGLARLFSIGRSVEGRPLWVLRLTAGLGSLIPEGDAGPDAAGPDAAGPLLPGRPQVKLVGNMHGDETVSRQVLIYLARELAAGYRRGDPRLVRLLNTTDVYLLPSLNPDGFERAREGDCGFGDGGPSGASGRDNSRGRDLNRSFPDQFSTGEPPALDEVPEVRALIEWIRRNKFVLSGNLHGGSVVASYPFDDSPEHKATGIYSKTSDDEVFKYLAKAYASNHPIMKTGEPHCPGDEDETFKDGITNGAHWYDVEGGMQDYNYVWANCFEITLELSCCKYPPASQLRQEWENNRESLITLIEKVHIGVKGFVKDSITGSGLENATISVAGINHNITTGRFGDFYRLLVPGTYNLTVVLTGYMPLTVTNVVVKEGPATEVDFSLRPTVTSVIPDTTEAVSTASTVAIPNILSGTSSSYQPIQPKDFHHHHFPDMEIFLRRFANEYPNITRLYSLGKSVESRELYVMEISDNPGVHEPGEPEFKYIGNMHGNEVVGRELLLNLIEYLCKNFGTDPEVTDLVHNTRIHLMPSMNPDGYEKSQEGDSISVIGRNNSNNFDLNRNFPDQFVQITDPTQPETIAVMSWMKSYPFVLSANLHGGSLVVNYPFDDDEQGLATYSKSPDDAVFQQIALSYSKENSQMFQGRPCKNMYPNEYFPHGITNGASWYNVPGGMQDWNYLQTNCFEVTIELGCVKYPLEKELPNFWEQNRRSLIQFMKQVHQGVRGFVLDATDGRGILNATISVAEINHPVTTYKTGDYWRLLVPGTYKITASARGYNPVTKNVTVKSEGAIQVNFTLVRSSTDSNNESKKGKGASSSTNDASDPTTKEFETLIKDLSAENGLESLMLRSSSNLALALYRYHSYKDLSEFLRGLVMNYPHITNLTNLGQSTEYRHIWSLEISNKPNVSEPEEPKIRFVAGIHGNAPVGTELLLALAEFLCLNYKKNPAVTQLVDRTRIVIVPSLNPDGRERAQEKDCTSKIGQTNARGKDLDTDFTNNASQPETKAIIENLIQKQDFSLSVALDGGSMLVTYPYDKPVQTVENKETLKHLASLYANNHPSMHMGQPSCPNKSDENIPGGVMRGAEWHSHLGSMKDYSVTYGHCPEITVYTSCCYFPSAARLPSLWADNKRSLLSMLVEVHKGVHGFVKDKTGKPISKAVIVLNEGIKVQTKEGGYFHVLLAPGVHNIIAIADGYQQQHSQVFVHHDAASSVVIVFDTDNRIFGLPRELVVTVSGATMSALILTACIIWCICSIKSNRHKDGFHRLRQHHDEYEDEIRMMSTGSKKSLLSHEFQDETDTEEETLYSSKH
active: crizotinib -0.294
inactive: [1] 0.022 | filanesib 0.082 | zotarolimus -0.045 | idasanutlin -0.005 | alisertib -0.038 | [2] 0.046 | gefitinib 0.007 | [3] 0.015 | lapatinib -0.01 | pictilisib 0.034 | [4] 0 | [5] 0.002 | [6] 0.019 | duvelisib 0.036 | gandotinib 0.033 | tozasertib -0.036 | [7] -0.01 | doramapimod 0.028 | ispinesib -0.174

CDC42BPB (UniProt Q9Y5S2)
inactive: [1] -0.062 | filanesib 0.147 | zotarolimus 0.089 | idasanutlin 0.062 | alisertib -0.1 | [2] -0.371 | gefitinib -0.07 | [3] 0.071 | lapatinib -0.009 | pictilisib 0.025 | [4] 0.068 | crizotinib 0.056 | [5] -0.031 | [6] -0.149 | duvelisib 0.012 | gandotinib 0.029 | tozasertib 0.112 | [7] 0.005 | doramapimod 0.01 | ispinesib -0.148

CPQ (UniProt Q9Y646)
Chain of UniProt Q9Y646 (Q9Y646 whole entry, looked up): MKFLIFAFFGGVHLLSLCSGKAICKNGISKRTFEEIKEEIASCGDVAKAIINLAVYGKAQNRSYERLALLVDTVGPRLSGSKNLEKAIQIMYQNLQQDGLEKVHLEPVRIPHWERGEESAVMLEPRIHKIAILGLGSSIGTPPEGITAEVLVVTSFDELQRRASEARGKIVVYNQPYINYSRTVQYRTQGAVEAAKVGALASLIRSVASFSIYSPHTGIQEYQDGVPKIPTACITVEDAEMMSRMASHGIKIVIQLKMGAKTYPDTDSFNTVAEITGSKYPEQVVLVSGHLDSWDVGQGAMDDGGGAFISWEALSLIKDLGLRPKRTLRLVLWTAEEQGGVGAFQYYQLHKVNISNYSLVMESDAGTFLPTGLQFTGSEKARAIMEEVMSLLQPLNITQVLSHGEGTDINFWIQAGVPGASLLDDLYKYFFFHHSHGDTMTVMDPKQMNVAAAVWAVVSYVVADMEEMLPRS
inactive: [1] -0.014 | filanesib -0.05 | zotarolimus -0.058 | idasanutlin -0.093 | alisertib -0.054 | [2] 0.01 | gefitinib 0.038 | [3] 0.047 | lapatinib -0.014 | pictilisib 0.027 | [4] -0.013 | crizotinib -0.023 | [5] -0.001 | [6] 0.049 | duvelisib -0.113 | gandotinib 0.055 | tozasertib 0.004 | [7] -0.058 | doramapimod 0.03 | ispinesib 0.011

CD151 (UniProt P48509)
Chain of UniProt P48509 (P48509 whole entry, looked up): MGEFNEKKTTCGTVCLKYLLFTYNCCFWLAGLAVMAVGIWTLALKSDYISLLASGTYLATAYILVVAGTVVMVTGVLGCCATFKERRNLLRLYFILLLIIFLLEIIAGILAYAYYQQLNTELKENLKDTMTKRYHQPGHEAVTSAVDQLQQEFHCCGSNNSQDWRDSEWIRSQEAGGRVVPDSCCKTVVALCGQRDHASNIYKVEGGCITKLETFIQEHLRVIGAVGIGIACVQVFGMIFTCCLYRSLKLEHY
inactive: [1] -0.045 | filanesib 0.108 | zotarolimus -0.048 | idasanutlin -0.12 | alisertib 0.075 | [2] 0.111 | gefitinib 0.001 | [3] -0.024 | lapatinib 0.012 | pictilisib 0.116 | [4] -0.151 | crizotinib 0.208 | [5] 0.07 | [6] -0.089 | duvelisib 0.138 | gandotinib -0.19 | tozasertib -0.04 | [7] -0.043 | doramapimod -0.056 | ispinesib 0.068
